According to PubChem BioAssay (NCATS):
Inconclusive results are not listed. Activity calls are given as the source filed them. Calls come from the whole dose curve; as a rule, active = well fitted activation curve with a large enough effect; inconclusive = small, poorly fitted or top-dose-only effect; inactive = no such curve, though single readings can be large or run the other way.

target: Arylsulfatase A (Homo sapiens) (UniProt P15289); assay: qHTS screen for enhancers of Arylsulfatase A (ASA1): LOPAC Validation Assay (AID 720538); details: ASA enzyme activity, LOPAC qHTS enhancer assay; series mostly up to 57.5 µM
Excerpt: Lysosomal storage diseases (LSDs) are caused by genetic mutations in genes encoding proteins important for normal lysosomal function. In affected patients, symptoms are usually not manifested unless the mutations result in more than 90% reduction of enzymatic activity of a specific lysosomal enzyme. […] Small molecules could function as enzyme enhancement agents by binding to and stabilizing mutant misfolded proteins in the endoplasmic reticulum (ER), allowing them to evade the ER associated degradation (ERAD), and eventually reach the lysosome. Moreover, small molecules is hypothesized to be able to enhance the residual activity of deficient lysosomal enzyme by either interacting directly with the mutant enzyme or indirectly by acting in different cellular pathways; resulting to increased levels of the mutant and partially functional protein in the lysosomal compartment.
A cell based assay in 1536 well plate format was developed to evaluate activity of the lysosomal sulfatase ASA1 enzyme. ASA1 is deficient in metachromatic leukodystrophy (MLD), an LSD characterized by progressive neurodegeneration for which specific treatment is not available. Compounds that are active may therefore have some therapeutic application for this disease. This assay was used to validate the ASA1 qHTS using the Sigma LOPAC library. In this assay increase in signal = enhanced ASA1 activity. Activation is the desired outcome for this assay.
NIH Chemical Genomics Center [NCGC]
NIH Molecular Libraries Probe Centers Network [MLPCN]
Assay Submitter (PI): Gustavo Maegawa, Johns Hopkins University School of Medicine
[2] Gieselmann V, et al. Acta Paediatr Suppl. 2008; 97: 15-21
Four microliter (~8,000 cells/well) of SV40-transformed skin fibroblasts from an MLD patient (ASA-I179S) were seeded into a 1,536 solid white plate. Cells were left to adhere for 6 hrs, followed by addition of 23 nL of compounds. Cells were incubated with compounds for 48h at 37 degree C and 5% CO2. Four microliter of 1 mM pNCS substrate/lysis buffer (0.5mM pNCS final concentration) was added and incubated for 14h at room temperature. To stop the reaction, […] of 5 N of NaOH (1N NaOH final concentration) was then added and fluorescence was measured using the ViewLux plate reader (Ex=525 nm; Em=598 nm).

Arylsulfatase A (Homo sapiens), sequence (P15289 whole entry, looked up): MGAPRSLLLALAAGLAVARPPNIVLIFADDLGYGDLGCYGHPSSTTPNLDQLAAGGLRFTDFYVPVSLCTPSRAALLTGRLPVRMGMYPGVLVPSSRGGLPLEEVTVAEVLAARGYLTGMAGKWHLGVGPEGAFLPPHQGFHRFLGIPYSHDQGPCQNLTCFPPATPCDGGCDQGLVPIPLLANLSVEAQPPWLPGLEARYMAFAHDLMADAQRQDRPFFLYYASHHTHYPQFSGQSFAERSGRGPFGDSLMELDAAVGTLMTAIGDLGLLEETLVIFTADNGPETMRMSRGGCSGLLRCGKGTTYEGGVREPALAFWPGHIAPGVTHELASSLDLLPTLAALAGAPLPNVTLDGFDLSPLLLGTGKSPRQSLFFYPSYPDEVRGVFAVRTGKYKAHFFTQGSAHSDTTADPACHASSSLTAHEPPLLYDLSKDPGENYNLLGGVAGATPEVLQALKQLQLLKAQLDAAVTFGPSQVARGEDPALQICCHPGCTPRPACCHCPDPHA

Compound	outcome
Cn1c(=O)c2[nH]cnc2n(C)c1=O	inactive
NCCCNCCSP(=O)(O)O	inactive
CCC1(C)CC(=O)NC1=O (stereo not given)	inactive
CCC1(c2ccc(N)cc2)CCC(=O)NC1=O (stereo not given)	inactive
NCCc1ccc(O)cc1	inactive
COc1ccc2c(c1OC)C(=O)O[C@H]2[C@@H]1c2cc3c(cc2CCN1C)OCO3	inactive
CC(C)N(CCC(C(N)=O)(c1ccccc1)c1ccccn1)C(C)C (stereo not given)	inactive; inhibitor; fitted 0.1901 uM
O=C(O)CCCc1ccc(N(CCCl)CCCl)cc1	inactive
O=c1[nH]oc2c1CCNC2	inactive
O=P1(N(CCCl)CCCl)NCCCO1 (stereo not given)	inactive
CC(NC(C)(C)C)C(=O)c1cccc(Cl)c1 (stereo not given)	inactive
CC(C)c1cccc(C(C)C)c1O	inactive
CN=C(NC#N)NCCSCc1nc[nH]c1C	inactive; inhibitor; fitted 6.3096 uM
C=C(C)[C@H]1CN[C@H](C(=O)O)[C@H]1CC(=O)O	inactive
CCCCC/C=C\C/C=C\C/C=C\C/C=C\CCCC(=O)NCC(=O)O	inactive
